Among the data in PubChem BioAssay AID2227 (Johns Hopkins Ion Channel Center, 2009) are B-score values, retold here.

Out of some 310,000 compounds screened, about 1,300 (0.42%) were called active.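 Rule for the calls: active = B-score of calcium response area above 5 SD of library B-scores, with initial fluorescence ratio within 5 SD of library; inactive = the rest.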 The full list was thinned out, with actives kept by preference.

Short transient receptor potential channel 4 (Mus musculus), sequence (Q9QUQ5 whole entry, looked up): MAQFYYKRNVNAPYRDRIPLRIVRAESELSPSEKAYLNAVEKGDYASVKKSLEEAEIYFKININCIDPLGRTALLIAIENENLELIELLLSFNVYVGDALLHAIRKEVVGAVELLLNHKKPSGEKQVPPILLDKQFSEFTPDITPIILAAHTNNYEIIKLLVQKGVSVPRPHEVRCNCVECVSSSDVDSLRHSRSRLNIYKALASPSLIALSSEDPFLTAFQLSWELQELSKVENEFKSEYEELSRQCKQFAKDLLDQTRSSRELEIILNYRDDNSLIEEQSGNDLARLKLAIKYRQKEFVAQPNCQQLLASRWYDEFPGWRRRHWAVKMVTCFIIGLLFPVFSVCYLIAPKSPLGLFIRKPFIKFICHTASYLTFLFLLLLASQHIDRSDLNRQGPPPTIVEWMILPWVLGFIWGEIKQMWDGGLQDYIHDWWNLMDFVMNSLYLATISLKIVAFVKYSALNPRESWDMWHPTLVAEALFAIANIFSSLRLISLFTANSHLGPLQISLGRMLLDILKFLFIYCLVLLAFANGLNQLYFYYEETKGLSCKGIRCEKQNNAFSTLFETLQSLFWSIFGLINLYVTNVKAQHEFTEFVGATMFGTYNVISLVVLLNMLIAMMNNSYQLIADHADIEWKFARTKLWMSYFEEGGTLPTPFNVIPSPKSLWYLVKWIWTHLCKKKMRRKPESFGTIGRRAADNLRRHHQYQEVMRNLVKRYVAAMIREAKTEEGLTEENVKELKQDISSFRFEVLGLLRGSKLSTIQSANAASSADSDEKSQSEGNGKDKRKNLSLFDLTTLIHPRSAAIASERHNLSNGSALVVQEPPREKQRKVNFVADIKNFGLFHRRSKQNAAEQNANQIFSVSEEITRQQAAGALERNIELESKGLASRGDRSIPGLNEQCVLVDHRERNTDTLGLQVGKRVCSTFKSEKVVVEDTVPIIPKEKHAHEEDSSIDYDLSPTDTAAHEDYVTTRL

This experiment has as its target Short transient receptor potential channel 4 (Mus musculus) (UniProt Q9QUQ5). Nature of the experiment: TRPC4 channel potentiators under submaximal DAMGO – cell-based, mouse TRPC4beta, HEK293 mu-opioid, Fluo-4 calcium, primary screen (AID 2227).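 For B-score: B-score of integrated fluorescence ratio over time as area under calcium response.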 The settings on record: DAMGO EC20, Fluo-4 Ca2+ flux, at 10 µM; active compounds read high.
`COc1ccccc1CNS(=O)(=O)CC12CCC(CC1=O)C2(C)C` (configuration not stated): the B-score result was “inactive”.
For `O=C(CN1CCN(C(=O)c2ccco2)CC1)Nc1ccc2c(c1)OCO2` the value was “inactive”; for `CCCCN(C)CCNC(=O)C1CCCN(S(=O)(=O)c2cccc3nsnc23)C1` (configuration not stated), 25 (active); for `O=C1c2ccccc2C(=O)c2c1cccc2N1CCN(Cc2ccccc2)CC1`, 14 (active).
As for `COc1ccc([N+](=O)[O-])cc1NC(=O)CC1SC(=Nc2cccc(C)c2C)N(/N=C(\C)c2ccc(C)cc2)C1=O` (configuration not stated), the entry is “inactive”.
As for `O=S(=O)(c1ccccc1)c1nc(Cc2ccccc2)oc1N1CCOCC1`, the entry is “inactive”.
`CN(C)c1ccc(/C=C2\NC(=S)N(Cc3ccccc3)C2=O)cc1`: the B-score is 14 (active).
For `O=C1C(=O)N(CCN2CCOCC2)C(c2cccc(Cl)c2)/C1=C(/O)c1ccc2c(c1)OCO2` (configuration not stated) the value was “inactive”; for `CCOc1ccc(-c2nc(N)ncc2-c2ccccc2OC)c(O)c1`, “inactive”; for `Cc1nn(CC(=O)Nc2ccc(N(C)C)cc2)c(C)c1[N+](=O)[O-]`, “inactive”.
As for `CN1CCC(=O)N([C@H](CO)Cc2ccccc2)CC1`, the entry is “inactive”; as for `COc1cc(C(=S)N2CCOCC2)ccc1O`, 42 (active); as for `COc1ccc(OC)c(S(=O)(=O)N2CCCC(C(=O)NCCc3ccccc3)C2)c1` (configuration not stated), “inactive”.
With `Cc1cc(/C=N/n2cnnc2)c(C)n1-c1ccc2ncccc2c1`, the B-score result was “inactive”.
As for `COc1cc(S(=O)(=O)Nc2ncn[nH]2)ccc1Cl`, the entry is “inactive”; as for `O=C(Nc1nnc(SCc2c(Cl)cccc2Cl)s1)c1cccc([N+](=O)[O-])c1`, “inactive”; as for `Cc1cc(-n2nc(C)cc2C)n2nc(C)c(-c3ccccc3)c2n1`, “inactive”.
As for `COC(=O)c1cc(C(=O)OCC(=O)Nc2cc(C)on2)cc([N+](=O)[O-])c1`, the B-score result was “inactive”.
On to `COc1ccc(OCCn2ccnc2C)cc1`, for which the B-score result is “inactive”.
As for `CCOc1cc(C(=S)N2CCOCC2)ccc1O`, the entry is “inactive”; as for `NC(=O)C1=C[C@H](c2csc3ccccc23)C[C@H](OCc2ccc(CO)cc2)O1`, “inactive”.
For `COc1cc(CCC(=O)Nc2ccncc2Cl)cc(OC)c1OC`, the B-score result was “inactive”.
For `CCc1ccc(/C=N/NC(=O)c2nnn(-c3nonc3N)c2CN2CCc3ccccc32)cc1` the value was “inactive”; for `COC(=O)C1=C(C)NC2=C(C(=O)c3ccccc32)C1c1ccc(-c2ccc(C(=O)O)cc2)o1` (configuration not stated), 16 (active).
In the case of `O=C(NCc1cccc(Cl)c1)C1CCC(=O)N(C2CC2)C1` (configuration not stated), the B-score entry is “inactive”.
As for `O=c1cc(N2CCCCC2)c(-c2ccccc2)nn1Cc1cccc(F)c1`, the entry is “inactive”; as for `Cc1ccc(CN2CCN(/N=C/c3ccco3)CC2)c(C)c1`, “inactive”; as for `CCCOc1ccccc1C1CC(=O)Nc2cc3c(cc21)OCO3` (configuration not stated), 14 (active).
For `CCC(C)Sc1nc2c(cnn2-c2ccc(F)cc2)c(=O)[nH]1` (configuration not stated) the value was “inactive”.
As for `O=C(CN1CCN(c2ccccn2)CC1)N1CCc2ccccc21`, the entry is “inactive”; as for `O=C(NCc1cccc(C(F)(F)F)c1)c1cccc(S(=O)(=O)N2CCN(Cc3ccccc3)CC2)c1`, “inactive”; as for `COC(=O)c1ccccc1N=Nc1c(C)[nH][nH]c1=O`, 59 (active).
For `C=C(C)COc1ccc(-c2ncncc2-c2ccc(OC)cc2)c(O)c1`, the B-score entry was “inactive”.
For `COC(=O)C1=C(C)NC(=O)CC1c1ccccc1OC` (configuration not stated) the value was “inactive”; for `CN(C)CCCSc1ccccc1NC(=O)/C=C/c1ccccc1`, “inactive”; for `C=C(C)COc1ccc(-c2nc(N)ncc2-c2ccccc2OC)c(O)c1`, 22 (active).
As for `Cc1sc2nc(SCCO)n(-c3ccccc3)c(=O)c2c1C`, the entry is “inactive”.
As for `CC(=C1C(=O)c2ccccc2C1=O)N1CCN(c2ccccn2)CC1`, the entry is “inactive”; as for `Cc1c(NC(=O)C(=O)N/N=C/c2cccs2)c(=O)n(-c2ccccc2)n1C`, “inactive”; as for `O=S(=O)(c1ccc(F)cc1)N1CCN(Cc2ccccc2C(F)(F)F)CC1`, 11 (active).
In the case of `COC(=O)c1cc(N2CCNCC2)nc2ccccc12`, the B-score was 39 (active).
As for `O=C1c2ccccc2C(=O)c2c1cccc2N1CCN(CCO)CC1`, the entry is “inactive”; as for `COc1cccc(/C=C/C(=O)OCC(=O)N2CCCc3ccccc32)c1`, “inactive”.
For `COc1cccc(NC(=O)CSc2nccn(-c3ccc4c(c3)OCCO4)c2=O)c1` the value was “inactive”; for `Cc1cccc(Cn2c(N3CCN(c4ccccc4)CC3)nc3c2c(=O)n(C)c(=O)n3C)c1`, 41 (active); for `CC(C)Oc1ccc(CC(=O)NNC(=S)Nc2ccc(Br)cc2)cc1`, “inactive”.
For `CCOc1ccc(Nc2nc(Cc3nnc(SCC(=O)NC4CCCC4)n3C)cs2)cc1` the value was “inactive”; for `C=CCn1c(SCC(=O)/C(C#N)=C(\C)N)nc2sc(C)c(C)c2c1=O`, “inactive”; for `Cc1ccc(NC(=O)c2cnc(SCC(=O)NCC3CCCO3)n(C)c2=O)cc1` (configuration not stated), “inactive”.
As for `O=C1/C(=C\c2cccnc2)CN(Cc2ccccc2)C/C1=C\c1cccnc1`, the B-score entry is “inactive”.
For the compound `COc1ccccc1C1C2=C(COC2=O)Nc2cc3c(cc21)OCO3` (configuration not stated), the B-score result was “inactive”.
As for `CC1CCCCC1NC(=O)CO/N=C/c1ccc(OC(F)F)cc1` (configuration not stated), the entry is “inactive”; as for `Cc1cccn2c(=O)c(C=O)c(Nc3ccc(S(N)(=O)=O)cc3)nc12`, “inactive”; as for `Cc1cccc(CN2CCC(CNC(=O)Nc3ccc(F)c(Cl)c3)CC2)c1`, “inactive”.
As for `Fc1ccccc1/C=N/Nc1cc(N2CCCCC2)ncn1`, the entry is “inactive”; as for `COc1ccccc1NC(=O)c1cc(Cl)nc2ccccc12`, “inactive”.
As for `CCOc1ccccc1NC(=S)NC(=O)CCc1ccccc1`, the entry is “inactive”; as for `CCOC(=O)C1=C(NC(=S)NC(=O)c2ccccc2)c2ccccc2CC1(C)C`, 25 (active); as for `COc1ccccc1NC(=O)Nc1nc(CC(=O)Nc2ccccc2F)cs1`, “inactive”.
Take `CCOc1ccccc1NS(=O)(=O)c1c[nH]c(C(=O)OC)c1`: the B-score entry was “inactive”.
As for `O=S(=O)(c1ccccc1)c1nc(-c2ccccc2)oc1NCCCN1CCOCC1`, the B-score result is “inactive”.
As to `COc1ccccc1C(=O)Nc1ccnn1C1CCN(Cc2cnn(C)c2)CC1`, the B-score result is “inactive”.
For `COc1ccccc1CNC(=O)C1CCN(S(=O)(=O)c2ccc3c(c2)CC(C)N3C(=O)C2CC2)CC1` (configuration not stated) the value was “inactive”; for `COc1ccc(N2CCN(S(=O)(=O)CCNC(=O)C34CC5CC(CC(C5)C3)C4)CC2)cc1`, “inactive”.
For `Clc1c(OCCCn2ccnc2)ccc2ccccc12` the value was 15 (active); for `NS(=O)(=O)c1ccc(NC(=O)COC(=O)c2cc3ccccc3oc2=O)cc1`, “inactive”.
For `CCCCCOc1ccc(CSC2=NCCN2)cc1[N+](=O)[O-]` the value was “inactive”.
